The text below walks through data of PubChem BioAssay (NCI).

Each structure is given as a SMILES string. This is part of a sample that, as a whole, favours compounds with a hit. Of some 83,000 tested, about 20% had one in any assay.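 A percent growth of 40 corresponds to 60% growth inhibition; 0 means no net growth; -100 means all cells died. Active threshold: below 10.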 A number with no mark means an inactive call. The source made the active and inactive calls.

Among the test systems are NCI-H23 lung; NCI-H226 lung; NCI-H322M lung; HOP-62 NSCLC; NCI-H460 lung; HOP-92 NSCLC; NCI-H522 lung; A549/ATCC NSCLC; 786-0 renal; COLO 205 colon.
Holding throughout (test): NCI-60 one-dose screen, 48 h (100 = growth as untreated, 0 = no growth, -100 = all killed)
Common to all, as to settings: 10 µM unless noted

`CNC(=O)c1cc(-n2ccc3cc(NC(=O)c4ccc(N5CCOCC5)c(C(F)(F)F)c4)ccc32)ccn1`: the growth was 64% in the test on NCI-H23 lung; 51.7% in the test with NCI-H226 lung; 91.5% in the test with NCI-H322M lung; 62% in the test with HOP-62 NSCLC; 68.4% in the test with NCI-H460 lung; 60.5% in the test on HOP-92 NSCLC. The growth with NCI-H522 lung was 52%; in the test with A549/ATCC NSCLC, 46.3%; with 786-0 renal it was 47.8%; in the test with COLO 205 colon, 42.9%.

Take `COc1c(C2CC(=O)Nc3c2c(C)nn3-c2nc3ccccc3[nH]2)cc2c(c1OC)OCO2` (stereo not given): the growth in the test with NCI-H23 lung was 48.2%; with NCI-H226 lung, 75.8%; with NCI-H322M lung, 78.5%; in the test on HOP-62 NSCLC, 43.4%; with NCI-H460 lung, 35.6%; in the test on HOP-92 NSCLC, 70.9%. In addition, the growth with NCI-H522 lung was 53.3%; with A549/ATCC NSCLC, 35.8%; with 786-0 renal, 67.6%; with COLO 205 colon, 84.1%.

Turning to `C#C[C@]1(O)CC[C@H]2[C@@H]3CC=C4c5sc(Nc6ccccc6)nc5CC[C@]4(C)[C@H]3CC[C@@]21C`, the growth with NCI-H23 lung is 39.1%; with NCI-H226 lung it was 62.7%; in the test with NCI-H322M lung, 48%; in the test on HOP-62 NSCLC it was 35.5%; with NCI-H460 lung it was 20.5%; in the test with HOP-92 NSCLC it was 53.4%. Besides, the growth was 43.3% in the test on NCI-H522 lung, 52.9% in the test on A549/ATCC NSCLC, -36.5% (active) in the test with 786-0 renal and 10.1% with COLO 205 colon.

For `O=C(O)CCC/C=C\C[C@H]1C=CC(=O)/C1=C/C[C@@H](O)CCc1cccc(C(F)(F)F)c1`, the growth was -22.1% (active) in the test on NCI-H23 lung; -39.5% (active) in the test on NCI-H226 lung; 11.3% in the test on NCI-H322M lung; -31.9% (active) in the test with HOP-62 NSCLC; -65.1% (active) with NCI-H460 lung; -20.6% (active) in the test with HOP-92 NSCLC. For the same compound, the growth is -62.7% (active) with NCI-H522 lung, -7.82% (active) in the test with A549/ATCC NSCLC, -31.3% (active) in the test on 786-0 renal and -38.1% (active) in the test on COLO 205 colon.

For the compound `CC[C@H](C)C(=O)O[C@H]1CCC=C2C=C[C@H](C)[C@H](CC[C@@H]3CC=CC(=O)O3)[C@H]21`, the growth is 96.5% in the test on NCI-H23 lung; 107% with NCI-H226 lung; 95.9% in the test with NCI-H322M lung; 99.6% with HOP-62 NSCLC; 99% in the test on NCI-H460 lung; 42% with HOP-92 NSCLC. Also, the growth is 56.2% with NCI-H522 lung, 85.6% with A549/ATCC NSCLC, 95.5% in the test with 786-0 renal and 103% with COLO 205 colon.

Turning to `CCCCN(C)N=Nc1ccc(C(N)=O)cc1`, the growth in the test on NCI-H23 lung was 102%; in the test on NCI-H226 lung it was 124%; in the test with NCI-H322M lung, 105%; in the test on HOP-62 NSCLC it was 122%; in the test on NCI-H460 lung, 104%; with HOP-92 NSCLC, 103%. The growth in the test with NCI-H522 lung is 109%; in the test with A549/ATCC NSCLC, 97.3%; in the test on 786-0 renal it was 106%; in the test on COLO 205 colon, 110%.

Take `COc1ccc(C2CC(c3ccc(Nc4ccnc5cc(Cl)ccc45)cc3)=NN2C=O)cc1` (stereo not given): the growth in the test on NCI-H23 lung is 76.9%; in the test with NCI-H226 lung, 90.5%; with NCI-H322M lung it was 103%; in the test on HOP-62 NSCLC, 90.7%; with NCI-H460 lung, 80.2%; in the test with HOP-92 NSCLC, 48.3%. In addition, the growth with NCI-H522 lung was 67.3%; in the test with A549/ATCC NSCLC it was 64.3%; with 786-0 renal it was 70.5%; in the test with COLO 205 colon, 89.4%.

With `CC1(C)C2CC1C1(/C=N/NC(N)=S)C(C2)C(C#N)(C#N)C1(C#N)C#N` (stereo not given), the growth with NCI-H23 lung is 89.4%; in the test on NCI-H226 lung it was 109%; in the test with NCI-H322M lung it was 98%; with HOP-62 NSCLC it was 108%; with NCI-H460 lung, 98.9%; in the test with HOP-92 NSCLC, 55.5%. Besides, the growth was -60.7% (active) in the test with NCI-H522 lung, 96.4% in the test on A549/ATCC NSCLC, 81.7% in the test on 786-0 renal and 65.4% in the test on COLO 205 colon.

With `O=[N+]([O-])c1ccc(Cl)c(-c2cc(CCCCO)on2)c1`, the growth with NCI-H23 lung was 101%; in the test with NCI-H226 lung it was 93.5%; in the test on NCI-H322M lung, 96.3%; in the test with HOP-62 NSCLC, 106%; in the test on NCI-H460 lung, 109%; with HOP-92 NSCLC it was 94.2%. For the same compound, the growth with NCI-H522 lung is 93.8%; in the test with A549/ATCC NSCLC, 92.9%; in the test with 786-0 renal, 98.6%; with COLO 205 colon, 131%.

As for `COc1cc(CCC[P+](c2ccccc2)(c2ccccc2)c2ccccc2)c(OC)c2c1OCO2`, the growth in the test with NCI-H23 lung is 19.3%; in the test with NCI-H226 lung, 55.3%; with NCI-H322M lung it was 85.3%; with HOP-62 NSCLC it was 18.9%; with NCI-H460 lung, 31.8%; in the test on HOP-92 NSCLC it was 11.3%. In addition, the growth in the test on NCI-H522 lung was 6.02% (active); with A549/ATCC NSCLC it was 43.7%; in the test with 786-0 renal it was 31.2%; in the test with COLO 205 colon, -35.6% (active).

`O=C(Nc1ccc(I)cc1F)c1cc(I)ccc1O`: the growth in the test on NCI-H23 lung was -13.4% (active); in the test on NCI-H226 lung, -4.51% (active); in the test with NCI-H322M lung, -3.09% (active); with HOP-62 NSCLC, 16.8%; in the test on NCI-H460 lung, 2.89% (active); with HOP-92 NSCLC, -20.5% (active). In addition, the growth with NCI-H522 lung was -5.05% (active); in the test on A549/ATCC NSCLC it was 10.9%; in the test with 786-0 renal, 2.12% (active); in the test on COLO 205 colon, 91.1%.

Consider `Cc1nc(NC(=O)COc2ccc(/C=C3\Cc4ccc(Cl)cc4C3=O)cc2)sc1C`, for which the growth in the test with NCI-H23 lung was 100%; in the test with NCI-H226 lung, 99.2%; in the test with NCI-H322M lung, 183%; in the test with HOP-62 NSCLC, 102%; with NCI-H460 lung, 101%; in the test with HOP-92 NSCLC, 88.9%. The growth is 78.9% with NCI-H522 lung, 105% in the test with A549/ATCC NSCLC, 103% in the test on 786-0 renal and 120% with COLO 205 colon.

Turning to `Cc1nc2nc(SCC(=O)O)[nH]c2c(=O)[nH]1`, the growth in the test with NCI-H23 lung is 98.8%; with NCI-H226 lung, 101%; with NCI-H322M lung it was 105%; in the test with HOP-62 NSCLC, 96.7%; in the test with NCI-H460 lung it was 104%; in the test on HOP-92 NSCLC, 95.3%. The growth in the test on NCI-H522 lung was 78.6%; in the test on A549/ATCC NSCLC, 86.6%; in the test with 786-0 renal, 104%; in the test with COLO 205 colon, 109%.

As to `Clc1ccc2c(c1)N(CCCN1CCCC1)c1ccccc1S2`, the growth in the test on NCI-H23 lung was 62.5%; in the test on NCI-H226 lung, 88.2%; in the test on NCI-H322M lung, 36.3%; in the test on HOP-62 NSCLC, 56.4%; in the test on NCI-H460 lung, 30%; in the test with HOP-92 NSCLC it was -4.23% (active). Further, the growth is 71.1% in the test with NCI-H522 lung, 58.6% with A549/ATCC NSCLC, 45.1% in the test on 786-0 renal and -30.8% (active) with COLO 205 colon.

With `CNc1ccc(Nc2cccc(C)c2)c2c1C(=O)c1ccccc1C2=O`, the growth with NCI-H23 lung was 89.9%; in the test on NCI-H226 lung, 93.1%; in the test on NCI-H322M lung, 82.1%; with HOP-62 NSCLC, 102%; in the test with NCI-H460 lung, 87.6%; with HOP-92 NSCLC, 28.9%. Further, the growth in the test on NCI-H522 lung is 75.9%; in the test with A549/ATCC NSCLC, 97.7%; in the test with 786-0 renal, 100%; with COLO 205 colon it was 105%.

In the case of `CCN(CC)Cc1cc(Nc2c3ccc(Cl)cc3nc3ccc(OC)cc23)ccc1O`, the growth in the test on NCI-H23 lung was 65.7%; in the test with NCI-H226 lung it was 86%; with NCI-H322M lung it was 62.5%; in the test on HOP-62 NSCLC, 80.5%; in the test on NCI-H460 lung it was 34.9%; in the test on HOP-92 NSCLC, 60.5%. For the same compound, the growth was 39% in the test on NCI-H522 lung, 52.4% in the test with A549/ATCC NSCLC, 47.3% in the test on 786-0 renal and 5.97% (active) with COLO 205 colon.

Turning to `Cc1ccc(C(=O)NN2C(=O)CSC2c2ccc(Cl)cc2)cn1` (stereo not given), the growth was 84.1% with NCI-H23 lung; 82.4% in the test on NCI-H226 lung; 119% in the test on NCI-H322M lung; 82.2% with HOP-62 NSCLC; 101% with NCI-H460 lung; 71.1% in the test on HOP-92 NSCLC. Also, the growth in the test on NCI-H522 lung is 84.3%; with A549/ATCC NSCLC it was 100%; in the test on 786-0 renal it was 107%; in the test with COLO 205 colon, 105%.

Take `CCCCn1c(=O)c(-c2cc(-c3ccc(Cl)cc3)nc(-c3ccc(Cl)cc3)c2)cc2cc(Cl)ccc21`: the growth with NCI-H23 lung is 105%; in the test with NCI-H226 lung it was 104%; with NCI-H322M lung, 96%; in the test on HOP-62 NSCLC it was 104%; in the test with NCI-H460 lung, 108%; with HOP-92 NSCLC, 94.2%. Also, the growth with NCI-H522 lung is 99.3%; in the test on A549/ATCC NSCLC, 101%; with 786-0 renal, 106%; in the test on COLO 205 colon, 109%.

Take `CCC(C)(c1cc(C(C)(C)C)c(O)c(C(C)(C)C)c1)c1cc(C(C)(C)C)c(O)c(C(C)(C)C)c1`: the growth with NCI-H23 lung is 96.2%; in the test on NCI-H226 lung it was 100%; with NCI-H322M lung, 98%; with HOP-62 NSCLC it was 92.4%; in the test on NCI-H460 lung it was 106%; in the test on HOP-92 NSCLC it was 92.9%. For the same compound, the growth in the test with NCI-H522 lung was 86.4%; with A549/ATCC NSCLC it was 93.5%; with 786-0 renal, 99.2%; in the test with COLO 205 colon, 107%.

Consider `Cc1cc(O)c(C2=NN(c3ccc(S(N)(=O)=O)cc3)C(c3ccccc3O)C2)cc1Cl` (stereo not given), for which the growth in the test with NCI-H23 lung is -19.9% (active); with NCI-H226 lung it was 0.355% (active); in the test on NCI-H322M lung, 46.8%; in the test with HOP-62 NSCLC, -3.51% (active); with NCI-H460 lung it was -47.9% (active); with HOP-92 NSCLC, 5.49% (active). Moreover, the growth was -56.8% (active) in the test on NCI-H522 lung, 3.15% (active) in the test with A549/ATCC NSCLC, -55.7% (active) in the test with 786-0 renal and -94.4% (active) with COLO 205 colon.

Turning to `c1ccc(Nc2cc(-c3cccnc3)[nH]n2)cc1`, the growth is 105% in the test with NCI-H23 lung; 94.1% with NCI-H226 lung; 95.5% with NCI-H322M lung; 84% in the test on HOP-62 NSCLC; 111% in the test on NCI-H460 lung; 94.4% in the test on HOP-92 NSCLC. Besides, the growth is 89.5% with NCI-H522 lung, 93.3% with A549/ATCC NSCLC, 98.1% in the test with 786-0 renal and 106% with COLO 205 colon.
